The supplement of paper PMC10849652
Targets with a hit are over-represented here; the source holds about 8,800 in all. About 0.5% of all pairs of compound and target were hits.

Experiments:
Assay in all cases: log2 fold change, soluble protein after heating vs DMSO (PISA); higher = thermal stabilisation; K562 lysate, 10 uM; active = over 0.2 and 3.5 SD of the protein, either way, in both replicates (recomputed)
[1] = compound: CCCS(=O)(=O)Nc1ccc(F)c(C(=O)c2c[nH]c3ncc(-c4ccc(Cl)cc4)cc23)c1F [vemurafenib]
Outline: (§1)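 A 30 min treatment with 10 μM compound was applied to crude K562 extract at 1 mg/mL protein in PBS pH 7.4 with 1 mM MgCl2. Heating for 3 min spanned 48°C-58°C, after which aliquots were pooled, adjusted to 0.5% NP-40 at 4°C and spun at 21,000xg for 90 min. TMTpro 16plex LC-MS/MS of the supernatant, with channel sums equalised, gave values recorded as log-two fold change in thermal stability against solvent controls, from duplicates.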

[2] = compound: CCCS(=O)(=O)Nc1ccc(F)c(C(=O)c2c[nH]c3ncc(Cl)cc23)c1F
Outline: as §1

[3] = compound: CCN(CCCOc1ccc2c(Nc3cc(CC(=O)Nc4cccc(F)c4)[nH]n3)ncnc2c1)CCOP(=O)(O)O [barasertib]
Outline: as §1

[4] = compound: CC[C@@H]1C(=O)N(C)c2cnc(Nc3ccc(C(=O)NC4CCN(C)CC4)cc3OC)nc2N1C1CCCC1
Outline: as §1

[5] = compound: CC[C@@H]1C(=O)N(C)c2cnc(Nc3ccc(C(=O)N[C@H]4CC[C@H](N5CCN(CC6CC6)CC5)CC4)cc3OC)nc2N1C(C)C [volasertib]
Outline: as §1

[6] = compound: CCn1c(C(=O)N(C2CC2)C2CC2)cc2c3c(ncn3C)c(Nc3cc(C)n(C)n3)nc21
Outline: as §1

[7] = compound: CCn1cc(-c2ccnc3[nH]c(-c4cccc(CN(C)C)c4)cc23)c(-c2ccc(NC(=O)N(C)C)cc2)n1
Outline: as §1

[8] = compound: CN1CCC(CNc2ccc3ncc(-c4cccc(OC(F)(F)F)c4)n3n2)CC1
Outline: as §1

[9] = compound: CN1CCN(CCOc2cc(OC3CCOCC3)c3c(Nc4c(Cl)ccc5c4OCO5)ncnc3c2)CC1 [saracatinib]
Outline: as §1

[10] = compound: CN1CCN(c2nc(C3=C(c4c[nH]c5ccccc45)C(=O)NC3=O)c3ccccc3n2)CC1 [sotrastaurin]
Outline: as §1

Measured: log2 fold change

CSNK2A1 (UniProt P68400)
inactive: [1] -0.124 | [2] 0.017 | [3] -0.025 | [4] -0.057 | [5] -0.039 | [6] 0.006 | [7] -0.009 | [8] 0.165 | [9] -0.028 | [10] 0.019

CIC (UniProt I3L2J0)
active: [3] 0.4
inactive: [1] -0.077 | [2] -0.043 | [4] -0.057 | [5] -0.032 | [6] 0.001 | [7] -0.05 | [8] -0.004 | [9] 0.021 | [10] -0.016

CYP51A1 (UniProt Q16850)
UniProt Q16850, sequence (Q16850 whole entry, looked up): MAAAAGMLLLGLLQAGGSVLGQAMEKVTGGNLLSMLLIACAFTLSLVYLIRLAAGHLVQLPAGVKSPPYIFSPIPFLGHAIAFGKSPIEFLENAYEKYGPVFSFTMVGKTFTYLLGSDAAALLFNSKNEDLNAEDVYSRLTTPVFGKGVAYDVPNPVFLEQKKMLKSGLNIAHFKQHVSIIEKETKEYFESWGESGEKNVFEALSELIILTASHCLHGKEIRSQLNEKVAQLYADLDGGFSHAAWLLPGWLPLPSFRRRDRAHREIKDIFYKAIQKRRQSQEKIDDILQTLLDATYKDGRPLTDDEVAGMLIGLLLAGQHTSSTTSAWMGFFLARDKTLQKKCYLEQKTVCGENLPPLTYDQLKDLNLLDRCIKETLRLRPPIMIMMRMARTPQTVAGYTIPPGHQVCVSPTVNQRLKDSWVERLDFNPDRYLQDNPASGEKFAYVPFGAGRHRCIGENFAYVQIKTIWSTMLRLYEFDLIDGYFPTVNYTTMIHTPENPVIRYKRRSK
inactive: [1] -0.014 | [2] -0.007 | [3] -0.011 | [4] 0.053 | [5] 0.01 | [6] -0.02 | [7] -0.103 | [8] -0.066 | [9] -0.043 | [10] 0.001

CLASP1 isoform 4 (UniProt Q7Z460)
inactive: [1] 0.272

DLD (UniProt P09622)
inactive: [1] 0.007 | [2] 0.003 | [3] -0.032 | [4] 0.032 | [5] 0.057 | [6] -0.018 | [7] -0.071 | [8] 0.04 | [9] 0.009 | [10] -0.015

DDX54 isoform 2 (UniProt Q8TDD1)
active: [3] -0.319
inactive: [1] -0.041 | [2] 0.017 | [4] -0.069 | [5] -0.045 | [6] 0.053 | [7] -0.056 | [8] 0 | [9] -0.015 | [10] 0.045

COL6A5 (UniProt A8TX70)
active: [7] -0.834
inactive: [1] 0.073 | [2] 0.041 | [3] 0.09 | [4] 0.078 | [5] -0.044 | [6] -0.055 | [8] 0.374 | [9] -0.048 | [10] -0.03

DDX39A (UniProt O00148)
UniProt O00148, sequence (O00148 whole entry, looked up): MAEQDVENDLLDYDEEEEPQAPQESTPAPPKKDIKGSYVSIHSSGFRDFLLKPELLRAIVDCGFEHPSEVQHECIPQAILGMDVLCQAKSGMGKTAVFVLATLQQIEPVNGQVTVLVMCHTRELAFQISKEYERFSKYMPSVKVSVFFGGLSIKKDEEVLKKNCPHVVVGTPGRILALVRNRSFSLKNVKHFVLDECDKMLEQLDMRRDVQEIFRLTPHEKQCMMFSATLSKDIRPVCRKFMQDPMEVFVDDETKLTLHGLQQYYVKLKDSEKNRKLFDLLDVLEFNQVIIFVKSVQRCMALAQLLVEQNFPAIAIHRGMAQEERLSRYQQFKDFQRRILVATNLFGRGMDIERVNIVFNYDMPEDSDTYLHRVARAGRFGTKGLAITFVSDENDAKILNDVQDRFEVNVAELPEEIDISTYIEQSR
inactive: [1] 0.021 | [2] 0.021 | [3] 0.047 | [4] -0.049 | [5] -0.071 | [6] -0.028 | [7] -0.041 | [8] -0.027 | [9] -0.032 | [10] -0.002

DICER1 (UniProt Q9UPY3)
inactive: [1] -0.002 | [2] 0.05 | [3] 0.01 | [4] 0.003 | [5] -0.068 | [6] 0.021 | [7] 0.275 | [8] 0.036 | [9] 0.005 | [10] -0.018

CORO7 isoform 3 (UniProt P57737)
inactive: [1] 0.031 | [2] 0.013 | [3] 0.008 | [4] -0.042 | [5] -0.01 | [6] 0.016 | [7] 0.044 | [8] -0.175 | [9] 0.004 | [10] 0.008

CWC22 (UniProt Q9HCG8)
UniProt Q9HCG8, sequence (Q9HCG8 whole entry, looked up): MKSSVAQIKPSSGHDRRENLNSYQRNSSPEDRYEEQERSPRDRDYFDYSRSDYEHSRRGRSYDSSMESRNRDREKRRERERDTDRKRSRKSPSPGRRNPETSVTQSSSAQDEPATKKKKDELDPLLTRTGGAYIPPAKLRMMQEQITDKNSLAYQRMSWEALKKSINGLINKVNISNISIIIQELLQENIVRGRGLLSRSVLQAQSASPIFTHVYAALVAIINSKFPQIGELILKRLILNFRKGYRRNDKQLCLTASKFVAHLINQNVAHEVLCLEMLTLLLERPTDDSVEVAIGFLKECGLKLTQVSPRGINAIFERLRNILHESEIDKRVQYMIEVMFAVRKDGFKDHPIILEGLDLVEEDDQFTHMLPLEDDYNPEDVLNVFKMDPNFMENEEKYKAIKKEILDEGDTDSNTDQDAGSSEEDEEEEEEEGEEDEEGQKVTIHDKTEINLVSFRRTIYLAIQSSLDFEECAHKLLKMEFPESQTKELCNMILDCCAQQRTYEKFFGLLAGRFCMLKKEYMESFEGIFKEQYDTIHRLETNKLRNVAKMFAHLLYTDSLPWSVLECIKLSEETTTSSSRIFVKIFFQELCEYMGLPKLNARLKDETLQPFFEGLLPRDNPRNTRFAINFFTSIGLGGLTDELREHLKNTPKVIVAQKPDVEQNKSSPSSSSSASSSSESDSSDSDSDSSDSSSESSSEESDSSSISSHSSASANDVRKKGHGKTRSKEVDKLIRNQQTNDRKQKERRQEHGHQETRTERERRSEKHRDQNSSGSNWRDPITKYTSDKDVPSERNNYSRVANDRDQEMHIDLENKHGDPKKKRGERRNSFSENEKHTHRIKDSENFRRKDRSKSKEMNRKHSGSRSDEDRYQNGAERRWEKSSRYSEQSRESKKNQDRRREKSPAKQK
inactive: [1] 0.002 | [2] 0.045 | [3] 0.028 | [4] -0.209 | [5] -0.033 | [6] 0.017 | [9] -0.052 | [10] -0.013
active: [7] 0.393 | [8] -0.273

DNAJC3 (UniProt Q13217)
inactive: [1] -0.016 | [2] 0.009 | [3] 0.006 | [4] 0.023 | [5] -0.004 | [6] 0.082 | [7] 0.016 | [8] -0.076 | [9] 0.008 | [10] -0.109

CMTM3 (UniProt Q96MX0)
inactive: [1] 0.053 | [2] -0.014 | [3] -0.04 | [4] -0.089 | [5] 0.014 | [6] 0.03 | [7] 0.053 | [8] -0.055 | [9] 0.012 | [10] -0.005

CLPTM1L (UniProt Q96KA5)
inactive: [1] -0.006 | [2] 0.049 | [3] 0.079 | [4] 0.067 | [5] -0.043 | [6] 0.012 | [7] -0.099 | [8] 0.016 | [9] 0.049 | [10] -0.001

DLG3 isoform 2 (UniProt Q92796)
inactive: [1] 0.109 | [2] 0.005 | [3] 0.047 | [4] -0.128 | [5] -0.006 | [6] -0.057 | [7] -0.14 | [8] 0.038 | [9] 0.004 | [10] 0.043

DCP2 (UniProt Q8IU60)
inactive: [1] -0.05 | [2] -0.038 | [3] 0.014 | [4] 0.016 | [5] -0.061 | [6] -0.028 | [7] 0.059 | [8] -0.13 | [9] -0.023 | [10] -0.01

CHUK (UniProt O15111)
inactive: [1] 0.026 | [2] 0.001 | [3] 0.059 | [4] -0.095 | [5] -0.047 | [6] -0.045 | [7] 0.111 | [8] -0.097 | [9] 0.059 | [10] 0.017

CSNK1E (UniProt P49674)
inactive: [1] -0.013 | [2] -0.038 | [3] 0.029 | [4] 0.135 | [5] -0.01 | [6] 0.11 | [7] -0.013 | [8] 0.237 | [9] 0.069 | [10] 0.061

DNAAF5 (UniProt Q86Y56)
inactive: [1] -0.006 | [2] -0.007 | [3] 0.03 | [4] -0.062 | [5] -0.06 | [6] 0.047 | [7] -0.035 | [8] -0.049 | [9] 0.04 | [10] 0.044

CNOT2 (UniProt Q9NZN8)
UniProt Q9NZN8, sequence (Q9NZN8 whole entry, looked up): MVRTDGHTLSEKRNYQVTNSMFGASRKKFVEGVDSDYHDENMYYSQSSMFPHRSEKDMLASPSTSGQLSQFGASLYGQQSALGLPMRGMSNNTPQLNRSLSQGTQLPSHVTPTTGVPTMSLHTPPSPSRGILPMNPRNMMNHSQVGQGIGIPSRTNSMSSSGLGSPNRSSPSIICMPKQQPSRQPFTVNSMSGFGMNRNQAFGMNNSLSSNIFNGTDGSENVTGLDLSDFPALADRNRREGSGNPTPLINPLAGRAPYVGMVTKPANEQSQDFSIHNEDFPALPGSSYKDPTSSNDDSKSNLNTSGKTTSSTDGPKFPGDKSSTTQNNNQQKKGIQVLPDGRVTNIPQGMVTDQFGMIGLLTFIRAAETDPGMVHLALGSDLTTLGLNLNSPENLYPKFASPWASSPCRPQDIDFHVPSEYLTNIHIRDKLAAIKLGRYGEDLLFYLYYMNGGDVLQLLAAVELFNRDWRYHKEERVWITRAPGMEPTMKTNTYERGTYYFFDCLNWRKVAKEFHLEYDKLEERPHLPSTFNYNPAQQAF
inactive: [1] 0.037 | [2] -0.026 | [3] 0.065 | [4] 0.029 | [5] -0.048 | [6] 0.039 | [7] 0.17 | [8] -0.059 | [9] -0.013 | [10] 0.002

CLIC2 (UniProt O15247)
inactive: [1] -0.004 | [2] 0.007 | [3] -0.039 | [4] -0.014 | [5] -0.011 | [6] -0.006 | [7] -0.064 | [8] -0.005 | [9] 0.015 | [10] 0

DHFR (UniProt P00374)
UniProt P00374, sequence (P00374 whole entry, looked up): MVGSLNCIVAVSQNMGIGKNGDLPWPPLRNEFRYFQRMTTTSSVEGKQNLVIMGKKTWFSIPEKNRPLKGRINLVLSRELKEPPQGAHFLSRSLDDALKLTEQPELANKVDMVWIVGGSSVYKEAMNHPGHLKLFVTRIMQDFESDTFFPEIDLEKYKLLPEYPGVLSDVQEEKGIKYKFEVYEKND
active: [2] 0.206
inactive: [1] -0.047 | [3] 0.061 | [4] -0.035 | [5] 0.013 | [6] 0.046 | [7] 0.072 | [8] -0.019 | [9] -0.008 | [10] 0.042

CSPP1 (UniProt Q1MSJ5)
UniProt Q1MSJ5, sequence (Q1MSJ5 whole entry, looked up): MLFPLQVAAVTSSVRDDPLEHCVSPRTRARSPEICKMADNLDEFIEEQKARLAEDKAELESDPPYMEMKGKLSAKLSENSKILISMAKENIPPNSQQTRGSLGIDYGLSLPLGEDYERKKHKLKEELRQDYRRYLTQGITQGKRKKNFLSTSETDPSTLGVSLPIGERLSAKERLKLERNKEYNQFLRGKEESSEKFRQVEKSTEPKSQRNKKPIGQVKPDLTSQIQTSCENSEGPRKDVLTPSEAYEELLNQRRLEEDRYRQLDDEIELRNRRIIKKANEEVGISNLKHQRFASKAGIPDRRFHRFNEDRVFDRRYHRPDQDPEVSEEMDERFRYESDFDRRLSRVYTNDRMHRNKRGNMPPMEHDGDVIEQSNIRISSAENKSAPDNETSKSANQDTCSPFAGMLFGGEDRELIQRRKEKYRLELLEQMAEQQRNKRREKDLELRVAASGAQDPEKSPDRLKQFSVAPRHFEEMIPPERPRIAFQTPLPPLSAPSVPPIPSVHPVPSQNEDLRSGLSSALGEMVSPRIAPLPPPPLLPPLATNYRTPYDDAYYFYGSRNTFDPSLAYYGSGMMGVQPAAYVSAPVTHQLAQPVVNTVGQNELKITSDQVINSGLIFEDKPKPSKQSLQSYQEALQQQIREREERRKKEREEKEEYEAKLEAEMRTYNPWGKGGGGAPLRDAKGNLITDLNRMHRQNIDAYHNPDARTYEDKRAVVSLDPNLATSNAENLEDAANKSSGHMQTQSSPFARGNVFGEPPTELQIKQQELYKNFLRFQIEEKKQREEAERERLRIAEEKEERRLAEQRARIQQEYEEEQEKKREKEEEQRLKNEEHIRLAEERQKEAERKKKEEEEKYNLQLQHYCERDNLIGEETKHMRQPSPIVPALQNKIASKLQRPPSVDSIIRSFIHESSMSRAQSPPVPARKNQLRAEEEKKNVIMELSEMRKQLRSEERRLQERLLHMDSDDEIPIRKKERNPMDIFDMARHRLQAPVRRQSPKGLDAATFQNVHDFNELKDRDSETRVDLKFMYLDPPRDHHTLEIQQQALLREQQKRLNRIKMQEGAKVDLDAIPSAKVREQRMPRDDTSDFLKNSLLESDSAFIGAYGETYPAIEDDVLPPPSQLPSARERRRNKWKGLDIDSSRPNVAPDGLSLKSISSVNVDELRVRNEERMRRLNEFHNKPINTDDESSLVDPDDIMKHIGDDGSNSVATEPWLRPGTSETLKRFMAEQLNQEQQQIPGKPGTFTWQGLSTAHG
inactive: [1] 0.03 | [3] 0.026 | [4] 0.057 | [5] 0.125 | [6] 0.05 | [7] 0.029 | [8] -0.006 | [9] -0.049 | [10] -0.046
active: [2] -0.505

DDX4 (UniProt Q9NQI0)
inactive: [1] -0.044 | [2] -0.015 | [3] 0.069 | [4] -0.071 | [5] -0.021 | [6] 0.015 | [7] -0.167 | [8] 0 | [9] -0.027

DERA (UniProt Q9Y315)
UniProt Q9Y315, sequence (Q9Y315 whole entry, looked up): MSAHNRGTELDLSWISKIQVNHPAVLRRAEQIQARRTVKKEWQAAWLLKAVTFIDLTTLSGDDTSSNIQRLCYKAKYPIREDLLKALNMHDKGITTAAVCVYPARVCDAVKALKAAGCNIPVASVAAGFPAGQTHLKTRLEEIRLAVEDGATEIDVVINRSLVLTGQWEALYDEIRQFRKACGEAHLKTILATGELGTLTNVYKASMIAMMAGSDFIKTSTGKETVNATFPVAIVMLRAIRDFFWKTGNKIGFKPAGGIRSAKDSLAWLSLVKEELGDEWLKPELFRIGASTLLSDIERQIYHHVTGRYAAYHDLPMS
inactive: [1] -0.013 | [2] -0.001 | [3] -0.064 | [4] 0.077 | [5] 0.025 | [6] -0.031 | [8] -0.115 | [9] 0 | [10] -0.03
active: [7] 0.985

DEF6 (UniProt Q9H4E7)
inactive: [1] -0.004 | [2] -0.005 | [3] -0.05 | [4] -0.101 | [5] -0.05 | [6] -0.033 | [7] -0.071 | [8] 0.049 | [9] 0.07 | [10] 0.004

DPH5 isoform 5 (UniProt Q9H2P9)
UniProt Q9H2P9, sequence (Q9H2P9 whole entry, looked up): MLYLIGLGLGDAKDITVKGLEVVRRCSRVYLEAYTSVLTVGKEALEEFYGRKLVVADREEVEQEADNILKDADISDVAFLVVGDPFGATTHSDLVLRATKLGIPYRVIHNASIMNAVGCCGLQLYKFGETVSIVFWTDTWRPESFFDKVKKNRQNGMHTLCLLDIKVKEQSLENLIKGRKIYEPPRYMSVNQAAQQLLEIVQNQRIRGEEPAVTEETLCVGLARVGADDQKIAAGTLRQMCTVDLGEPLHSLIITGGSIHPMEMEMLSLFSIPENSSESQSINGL
inactive: [1] 0.144 | [2] 0.016 | [3] -0.05 | [4] 0.16 | [5] 0.273 | [6] -0.011 | [7] 0.182 | [8] 0.033 | [9] -0.029 | [10] 0.049

CLCN3 isoform 2 (UniProt P51790)
inactive: [1] -0.015 | [2] 0.052 | [3] -0.004 | [4] 0.003 | [5] -0.022 | [6] -0.024 | [7] -0.039 | [8] 0.013 | [9] -0.018 | [10] 0.054

CNOT4 isoform 6 (UniProt O95628)
UniProt O95628, sequence (O95628 whole entry, looked up): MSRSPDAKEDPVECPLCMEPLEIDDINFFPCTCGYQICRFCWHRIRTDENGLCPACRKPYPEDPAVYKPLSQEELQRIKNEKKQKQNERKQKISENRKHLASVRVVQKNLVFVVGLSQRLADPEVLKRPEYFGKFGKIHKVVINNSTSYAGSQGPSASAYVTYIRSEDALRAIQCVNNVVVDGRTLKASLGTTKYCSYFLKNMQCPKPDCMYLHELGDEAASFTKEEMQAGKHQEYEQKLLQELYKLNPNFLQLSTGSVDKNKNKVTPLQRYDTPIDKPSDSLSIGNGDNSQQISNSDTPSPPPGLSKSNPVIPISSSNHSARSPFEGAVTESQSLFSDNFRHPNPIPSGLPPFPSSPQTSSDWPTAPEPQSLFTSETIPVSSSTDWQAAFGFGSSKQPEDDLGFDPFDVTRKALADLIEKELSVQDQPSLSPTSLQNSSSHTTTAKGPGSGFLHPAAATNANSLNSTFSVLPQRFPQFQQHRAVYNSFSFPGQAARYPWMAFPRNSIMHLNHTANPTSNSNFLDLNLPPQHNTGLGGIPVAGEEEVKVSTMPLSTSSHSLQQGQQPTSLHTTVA
inactive: [1] -0.052 | [2] 0.008 | [3] -0.014 | [4] 0.057 | [5] 0.009 | [6] 0.108 | [7] -0.053 | [8] 0 | [9] 0.057 | [10] -0.005

CKS1B (UniProt P61024)
active: [7] 0.391
inactive: [1] -0.047 | [2] -0.029 | [3] 0.029 | [4] -0.031 | [5] -0.018 | [6] -0.017 | [8] -0.268 | [9] 0.044 | [10] 0.025

CPT1A (UniProt P50416)
inactive: [1] 0.024 | [2] 0.035 | [3] 0.048 | [4] 0.038 | [5] 0.032 | [6] -0.018 | [7] 0 | [8] -0.137 | [9] -0.004 | [10] -0.014
